Assay outcomes from PubChem BioAssay.
Cruzain inh noDet: blocks cruzain activity in detergent-free assay; P25779; purified cruzain, Z-FR-AMC fluorescence, no detergent; Potency, µM, actives largely listed as inhibitors; hit rate 2.3% among 200,000; also: nearly all actives have a fitted effect of over 40% in size
Target sequence (P25779 123-467 limits assumed): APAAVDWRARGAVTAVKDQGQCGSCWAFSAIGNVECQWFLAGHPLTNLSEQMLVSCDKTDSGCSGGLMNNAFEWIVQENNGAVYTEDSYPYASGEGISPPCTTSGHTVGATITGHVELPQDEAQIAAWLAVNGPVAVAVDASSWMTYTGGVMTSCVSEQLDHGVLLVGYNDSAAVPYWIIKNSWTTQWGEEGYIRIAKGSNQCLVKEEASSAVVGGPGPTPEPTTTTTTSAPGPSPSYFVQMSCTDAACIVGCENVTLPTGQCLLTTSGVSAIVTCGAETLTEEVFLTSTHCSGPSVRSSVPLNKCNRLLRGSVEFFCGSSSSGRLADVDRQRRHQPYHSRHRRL
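Purified cruzain at 1.5 nM, pre-incubated 15 min with compound at room temperature in 100 mM sodium acetate pH 5.5, 5 mM DTT, 0.00005% Triton X-100. Reaction started with 2 uM Z-FR-AMC; AMC fluorescence increase over 60 s gives rate.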
Cruzain Triton: cruzain (T. cruzi) inhibition with detergent; AID 1478; purified cruzain, Z-FR-AMC fluorescence, 0.01% Triton; P25779; hit rate 0.43% among 200,000; Potency, µM, actives largely listed as inhibitors; also: nearly all actives have a fitted effect of over 40% in size
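Compounds were screened in titration against cruzain (1.5 nM) with 0.01% Triton X-100 to counter colloidal aggregation. Activity was the AMC fluorescence increase over 60 s after adding 2 uM Z-FR-AMC at pH 5.5.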
Papain inh: papain (Carica papaya) inhibition counter-screen. Potency, µM, actives largely listed as inhibitors. purified papain, Z-FR-AMC fluorescence cleavage. hit rate 41% among 410. shares compounds with Cruzain Triton; also: nearly all actives have a fitted effect of over 35% in size
Target sequence (P00784 whole entry, looked up): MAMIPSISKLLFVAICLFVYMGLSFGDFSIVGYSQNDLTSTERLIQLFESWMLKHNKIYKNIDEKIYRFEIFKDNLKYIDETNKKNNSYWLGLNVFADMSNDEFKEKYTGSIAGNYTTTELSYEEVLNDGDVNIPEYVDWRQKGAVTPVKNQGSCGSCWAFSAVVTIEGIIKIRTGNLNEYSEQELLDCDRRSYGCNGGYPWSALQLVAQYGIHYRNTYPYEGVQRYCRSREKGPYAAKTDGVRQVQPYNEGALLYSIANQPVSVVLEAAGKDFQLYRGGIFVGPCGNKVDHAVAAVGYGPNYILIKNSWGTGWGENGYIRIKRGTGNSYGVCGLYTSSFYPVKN
Numbers stand for hits. Sampled rows, rich in hits. Any-hit rate of the full collection: about 2.5%. Calls follow the shape of the dose curve; as a rule, active = well fitted curve in the direction sought with a large enough effect; inconclusive = small, poorly fitted or top-dose-only effect, or another doubt; inactive = no such curve, though single readings can be large; an effect the other way counts as inactive or inconclusive.

What do the screens show for `OC1CCN(c2c3c(nc4cc(-c5cccc(F)c5)nn24)CCCC3)CC1`?
Cruzain inh noDet: inactive; Cruzain Triton: inactive

Results for CCOC(=O)c1sc(Nc2nc3c(OC)cccc3s2)cc1C ?
Cruzain inh noDet: inactive; Cruzain Triton: inactive

What do the screens show for `Cc1ccc(S(=O)(=O)c2nc(-c3ccco3)oc2NCC2CCCO2)cc1` (configuration not stated)?
Cruzain inh noDet: 10µM; Cruzain Triton: 11.2µM; Papain inh: inactive

What do the screens show for `Nc1cc(S(N)(=O)=O)ccc1SSc1ccc(S(N)(=O)=O)cc1N`?
Cruzain inh noDet: inactive; Cruzain Triton: inactive

What do the screens show for `Fc1cccc(Nc2nc3ccccc3n3nnnc23)c1`?
Cruzain inh noDet: inconclusive; Cruzain Triton: inactive

Results for O=C(c1ccco1)N1CCN(c2ncnc3c2[nH]c2ccc(Cl)cc23)CC1 ?
Cruzain inh noDet: inconclusive; Cruzain Triton: 14µM; Papain inh: inactive

What do the screens show for `Cc1cc2c(C)cc(=O)oc2c2c1NCCC2`?
Cruzain inh noDet: inactive; Cruzain Triton: 25.1µM; Papain inh: 15.8µM

What do the screens show for `O=C(O)c1cc(Cl)cc(Cc2cc(Cl)cc(C(=O)O)c2O)c1O`?
Cruzain inh noDet: inactive; Cruzain Triton: inactive

Results for Cc1ccc(-c2cc(C(=O)OCC(=O)Nc3cc(C)on3)c3ccccc3n2)c(C)c1 ?
Cruzain inh noDet: inactive; Cruzain Triton: inactive

How did O=C(COC(=O)CNS(=O)(=O)c1ccc(F)c(F)c1F)Nc1ccc(OC(F)F)cc1 do in these assays?
Cruzain inh noDet: inconclusive; Cruzain Triton: 22.4µM; Papain inh: inactive

Results for CC(=O)c1cccc(S(=O)(=O)N2CCN(c3ccccc3F)CC2)c1 ?
Cruzain inh noDet: inactive; Cruzain Triton: inactive

Results for O=C(Nc1cc(Cl)cc(Cl)c1)c1ccc(F)c(S(=O)(=O)N2CCCCCC2)c1 ?
Cruzain inh noDet: inactive; Cruzain Triton: inactive

Results for O=C(c1ccc(OCCN2CCCCC2)cc1)c1c(-c2ccc(O)cc2)sc2cc(O)ccc12 ?
Cruzain inh noDet: inactive; Cruzain Triton: inactive; Papain inh: inactive

How did CC(C)(C)c1ccc(OCCn2c(CCNC(=O)C3CCCCC3)nc3ccccc32)cc1 do in these assays?
Papain inh: inactive

Results for O=C(O)/C(Cc1cn[nH]n1)=N\O ?
Cruzain inh noDet: inactive; Cruzain Triton: inactive

How did O=C(Cn1c(=O)nc(-c2ccccc2)c2ccccc21)NCc1ccccc1Cl do in these assays?
Cruzain inh noDet: inactive; Cruzain Triton: inactive

What do the screens show for `Nc1c(C(=O)Nc2ccc(OC(F)(F)F)cc2)nnn1Cc1ccccc1`?
Cruzain inh noDet: inactive; Cruzain Triton: inactive

How did CC(C)(C)C(=O)NCCc1nc2ccccc2n1CCCCOc1ccc(Cl)cc1 do in these assays?
Cruzain inh noDet: inconclusive; Cruzain Triton: inactive

What do the screens show for `NC(=S)N/N=C/c1ccccc1OCc1cccc(Cl)c1`?
Cruzain inh noDet: inconclusive; Cruzain Triton: inactive

How did O=C(Nc1ccc2c(c1)Cc1ccccc1-2)[C@@H]1[C@H](C(=O)O)[C@]2(Cl)C(Cl)=C(Cl)[C@@]1(Cl)C2(Cl)Cl do in these assays?
Cruzain inh noDet: inactive; Cruzain Triton: inactive

Results for COc1cc(-c2nn3c(-c4cc(-c5ccccc5)n[nH]4)nnc3s2)cc(OC)c1OC ?
Papain inh: inactive

How did O=C(Cn1c2ccccc2c(=O)c2ccccc21)N/N=C/c1ccc(N2CCCC2)c([N+](=O)[O-])c1 do in these assays?
Cruzain inh noDet: inconclusive; Cruzain Triton: inactive

How did COc1ccc(OC)c(CNS(=O)(=O)c2cc(-c3onc(C)c3C)ccc2C)c1 do in these assays?
Cruzain inh noDet: inactive; Cruzain Triton: inactive

How did CCCn1c2ccc(F)cc2c2nnc(SCCN3CCCCC3)nc21 do in these assays?
Cruzain inh noDet: 2µM; Cruzain Triton: 2µM; Papain inh: 13µM

What do the screens show for `COc1ccc(NC(=O)CSc2ncccc2C(=O)OC(C)C)cc1OC`?
Cruzain inh noDet: inactive; Cruzain Triton: inactive

Results for CC(C)c1ccc(S(=O)(=O)NCc2ccc3c(c2)CCN3C(=O)c2ccccc2)cc1 ?
Cruzain inh noDet: inactive; Cruzain Triton: inactive

How did Cc1ccc(OCCCCn2c(CCNC(=O)C3CCCCC3)nc3ccccc32)cc1 do in these assays?
Papain inh: 31.6µM

What do the screens show for `NC(=S)N/N=C/c1ccc(-c2cc(Cl)ccc2Cl)o1`?
Cruzain inh noDet: 0.63µM; Cruzain Triton: 0.71µM; Papain inh: 4.5µM

What do the screens show for `CCCCCS(=O)(=O)CCCCCCCCCCn1c(-c2ccc(O)cc2)c(C)c2cc(O)ccc21`?
Cruzain inh noDet: inconclusive; Cruzain Triton: inactive

What do the screens show for `O=C(NCCc1nc2ccccc2n1CCCOc1cccc2ccccc12)C1CCCCC1`?
Papain inh: inactive

What do the screens show for `NNC(=O)c1ccc(COc2ccccc2)cc1`?
Cruzain inh noDet: inactive; Cruzain Triton: inactive

Results for CCC(C)NC(=O)c1ccc2nc(-c3ccco3)c(-c3ccco3)nc2c1 (configuration not stated) ?
Papain inh: 15.8µM

What do the screens show for `Cc1ccc(C)c(NC(=O)C(Sc2ncnc3ccccc23)c2ccccc2)c1` (configuration not stated)?
Cruzain inh noDet: inactive; Cruzain Triton: inactive

What do the screens show for `COc1ccccc1-c1nn2c(-c3cc(C)[nH]n3)nnc2s1`?
Papain inh: inactive

Results for CC(C)(C)C1CCc2onc(C(=O)Nc3cccc(O)c3)c2C1 (configuration not stated) ?
Cruzain inh noDet: inactive; Cruzain Triton: inactive

How did Cc1ccc2nc(-c3ccc(NC(=O)CCN4C(=O)c5ccccc5C4=O)cc3)sc2c1 do in these assays?
Cruzain inh noDet: inconclusive; Cruzain Triton: inactive

How did COc1cccc(-c2nn3c(-c4ccccn4)nnc3s2)c1 do in these assays?
Cruzain inh noDet: inactive; Cruzain Triton: inactive

What do the screens show for `OCCN(CCO)c1ccc(C(c2ccccc2Cl)c2ccc(N(CCO)CCO)cc2Cl)c(Cl)c1`?
Cruzain inh noDet: inconclusive; Cruzain Triton: inactive; Papain inh: inactive

Results for Nc1c(S(=O)(=O)c2ccccc2)c2nc3ccccc3nc2n1/N=C/c1cccc(O)c1 ?
Cruzain inh noDet: inactive; Cruzain Triton: inactive

How did O=C(O)/C(=C\c1ccc(O)cc1)c1cccc2ccccc12 do in these assays?
Cruzain inh noDet: inactive; Cruzain Triton: inactive

What do the screens show for `COc1ccc(NC(=O)C2(c3ccc(NC(=O)c4ccc(OC)c(OC)c4)cc3)CCCC2)cc1`?
Cruzain inh noDet: inactive; Cruzain Triton: inactive

How did O=C(NCCc1nc2ccccc2n1CCCOc1ccc(Cl)cc1)C1CCCCC1 do in these assays?
Cruzain inh noDet: inactive; Cruzain Triton: 2µM; Papain inh: 28.2µM

What do the screens show for `CCOc1ccc(-c2cc(CCCC(=O)NCCc3ccc(SC)cc3)no2)cc1`?
Cruzain inh noDet: inactive; Cruzain Triton: inactive

What do the screens show for `O=C(CSc1nc2c([nH]c3ccccc32)c(=O)n1-c1ccccc1)N1CCCC1`?
Cruzain inh noDet: inactive; Cruzain Triton: inactive

How did O=C(Nc1ccc(N2CCCC2)cc1)c1ccc(Br)o1 do in these assays?
Cruzain inh noDet: 7.94µM; Cruzain Triton: inconclusive; Papain inh: inactive

Results for CC(=O)c1ccc(NC(=O)C2CCC(CNS(=O)(=O)c3cccc4nsnc34)CC2)cc1 (configuration not stated) ?
Cruzain inh noDet: inactive; Cruzain Triton: inactive
